This is part of a sample that, as a whole, favours compounds with a hit. Of some 83,000 tested, about 20% had one in any assay.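 In brief: 96-well plates, 48 h treatment, single concentration, percent growth endpoint.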 A number with no mark means an inactive call. Activity calls are given as the source filed them. The calls were made as follows: active = growth percent below 10; inactive = the rest.
How the values were obtained:
Test in all cases: NCI-60 one-dose screen, 48 h (100 = growth as untreated, 0 = no growth, -100 = all killed)
[1] = test system: NCI-H460 lung; conditions: 10 µM unless noted
[2] = test system: K-562 leukemia; conditions: 10 µM unless noted
[3] = test system: MALME-3M melanoma; conditions: 10 µM unless noted
[4] = test system: RXF 393 renal; conditions: 10 µM unless noted
[5] = test system: SF-295 CNS; conditions: 10 µM unless noted
[6] = test system: SNB-75 CNS; conditions: 10 µM unless noted
[7] = test system: U251 CNS; conditions: 10 µM unless noted
[8] = test system: SK-MEL-5 melanoma; conditions: 10 µM unless noted
[9] = test system: SK-MEL-2 melanoma; conditions: 10 µM unless noted
[10] = test system: UO-31 renal; conditions: 10 µM unless noted
[11] = test system: HL-60(TB) leukemia; conditions: 10 µM unless noted
[12] = test system: MOLT-4 leukemia; conditions: 10 µM
[13] = test system: RPMI-8226 leukemia; conditions: 10 µM unless noted
[14] = test system: IGROV1 ovarian; conditions: 10 µM
[15] = test system: BT-549 breast; conditions: 10 µM
[16] = test system: HCT-116 colon; conditions: 10 µM unless noted
[17] = test system: HCC-2998 colon; conditions: 10 µM unless noted
[18] = test system: UACC-257 melanoma; conditions: 10 µM unless noted
[19] = test system: SN12C renal; conditions: 10 µM unless noted
[20] = test system: SR leukemia; conditions: 10 µM

Structure (SMILES) | growth [1] | growth [2] | growth [3] | growth [4] | growth [5] | growth [6] | growth [7] | growth [8] | growth [9] | growth [10] | growth [11] | growth [12] | growth [13] | growth [14] | growth [15] | growth [16] | growth [17] | growth [18] | growth [19] | growth [20]
C[CH2][Pb]([CH2]C)([CH2]C)[O]C(=O)c1ccc(N)cc1 | 69.5% | 38.6% | 40.3% | 34.2% | 91.2% | 47.2% | 77.4% | 39% | 39.3% | 52.1% | 56.1% | 60.5% | 59.1% | 61.9% | 56.9% | 57.7% | 67.5% |  |  | 
CCOc1ccc(C(O)CN(C)Cc2ccccc2)cc1Cl (configuration not stated) | 102% | 92.5% | 104% | 90.5% | 96.1% | 92.9% | 97.4% | 93.2% | 102% | 85.5% | 103% | 96.3% | 104% | 106% | 106% | 101% | 102% | 108% | 102% | 95.7%
CC12CCC3C(CC=C4CC(O)CCC43C)C1C/C(=C\N1CCOCC1)C2=O (configuration not stated) | 108% | 108% | 110% | 110% | 113% | 83.5% | 100% | 99.1% | 106% | 79.2% | 129% | 106% | 102% | 119% | 93.1% | 101% | 114% | 101% | 102% | 98.4%
COC(=O)C1CC2c3ccccc3C1c1ccccc12 (configuration not stated) | 104% | 102% | 90.6% | 94.6% | 87.3% | 94.5% | 101% | 94% | 103% | 83.6% | 108% | 97.3% | 82.1% | 96.6% |  | 106% | 107% | 97.8% | 97.7% | 93.9%
O=C(O)C1[O][Sb][O]C1C(=O)O (configuration not stated) | 108% | 89.1% | 86.8% | 116% | 123% | 94.8% | 102% | 86.9% | 96.5% | 90.7% | 91.1% | 94.6% | 99.3% | 81.8% | 84.6% | 103% | 106% | 98.2% | 104% | 70%
CCC1CN1P(=O)(OCCOC)N1CC1CC (configuration not stated) | 111% | 109% | 110% | 110% |  |  | 102% | 109% | 126% | 88.6% | 119% | 108% | 105% | 111% | 106% | 104% | 104% | 96.7% | 101% | 93.8%
CC1(C)N=C(N)N=C(N)N1c1ccc(OCCCCNC(=O)Nc2cccc(S(=O)(=O)F)c2)c(Cl)c1 | 14.2% | 17.7% | 56.5% | 58.2% |  | 74.8% | 15.6% | 25.9% | 81.2% | 90.1% | 29.4% | 37.6% | 38.1% | 37.9% | 66.4% | 16.4% | 50.8% | 45.4% | 7.54% (active) | 45.8%
CC1CC=CCC12C(=O)NC(=S)NC2=O (configuration not stated) | 106% | 94.2% | 105% | 106% | 99% |  | 94.9% | 103% | 131% | 92.9% | 136% | 109% |  | 117% | 110% | 108% | 116% | 114% | 99.8% | 
CC(=O)Nc1ccc(C=C2C(=O)NC(=O)NC2=O)cc1 |  | 104% |  | 118% | 104% | 84.2% | 103% | 115% | 109% | 84.5% |  | 88% | 98.3% | 107% | 112% | 101% | 104% | 98.4% |  | 95.7%
C=CC(=O)NC(O)C(Cl)(Cl)Cl (configuration not stated) | 110% | 97.1% | 85.5% | 129% | 95.6% |  | 102% | 119% | 84.3% | 94.9% | 97.7% | 83.8% | 102% | 98.1% |  |  | 104% | 92.3% | 109% | 90.8%
N#C[Se]CCN1C(=O)C2C(C1=O)[C@H]1C=C[C@@H]2S1 (some centres not stated) | 2.86% (active) | 24.3% | -40.5% (active) | -52.2% (active) | -34.8% (active) |  | -56.9% (active) | -52.8% (active) | 23.4% | -90.7% (active) | -48.1% (active) | 4.47% (active) | -10.4% (active) | -54.4% (active) | -81% (active) | -35.4% (active) | 67.4% | 10.9% |  | 6.77% (active)
C[CH2][Pb]([CH2]C)([CH2]C)[O]C(=O)COC | 3.94% (active) | 0.215% (active) | 10.6% | -8.73% (active) | -58.5% (active) | -4.45% (active) | -12.1% (active) | -74.9% (active) | -38.7% (active) | -9.22% (active) | -50% (active) | -37.7% (active) |  | -13% (active) | -18.8% (active) | -29.7% (active) | -49.9% (active) |  | 2.97% (active) | 
CC1(C)N=C(N)N=C(N)N1c1ccc(CCCCc2ccc(S(=O)(=O)F)cc2)c(Cl)c1 | 10.7% | 13.1% | 44.3% | 43.1% | 3.69% (active) |  | 9.69% (active) | 16.6% | 30.6% | 59.9% | 19.2% | 18.2% | 9.22% (active) | 29.1% | 46.2% | 12.8% | 35.5% | 30.9% |  | 33.4%
FC(F)=C(F)c1ccccc1 | 109% | 89.2% | 101% | 112% | 96.5% | 88.8% | 103% | 105% | 98.5% | 83.7% | 90.8% | 92.6% | 97.5% | 99% | 96% | 103% | 114% | 116% |  | 80.4%
C[C@@H]1O[C@@H](O[C@H]2CC[C@@]3(C)[C@H](CCC4[C@@H]3C(O)C[C@]3(C)[C@@H](c5ccc(=O)oc5)CC[C@]43O)C2)[C@H](O)[C@H](O)[C@H]1O (some centres not stated) | -80.7% (active) |  | -45.9% (active) | -52.3% (active) | -71.5% (active) | -88.3% (active) | -97.9% (active) | -99.6% (active) | -81% (active) | -97.3% (active) |  |  |  | -62.9% (active) | -89.9% (active) | -79.9% (active) | -73.6% (active) | -99.7% (active) | -25.3% (active) | 
CC(=O)[O][Hg][c]1nc2c(c(=O)n(C)c(=O)n2C)n1C | 98.8% | 60.3% | 49.8% | 97.6% | 98.9% |  | 88.3% | 90.8% | 98.6% | 104% | 104% | 100% | 102% | 81% | 111% | 99.9% | 131% | 98% | 104% | 41.3%
O=S(=O)(O)c1ccc(-c2ccc([As](=O)(O)O)cc2)cc1 |  | 101% | 101% | 117% | 101% | 87.1% | 95.6% | 110% | 101% | 89.1% | 102% | 101% | 102% | 107% | 106% | 108% | 105% | 93.6% | 104% | 101%
CC1(C)N=C(N)N=C(N)N1c1ccc(OCCCCNC(=O)c2ccc(S(=O)(=O)F)cc2)c(Cl)c1 | 19.8% | 16.2% | 71.3% | 76.3% |  | 87.7% | 57.2% | 51.4% | 82.4% | 77% | 36.2% | 57.9% | 89.9% | 33.7% | 79.5% | 25.6% | 83.1% | 54.7% | 44.7% | 34.8%

Reference: PubChem BioAssay (NCI)
